{
  "source": "PubChem BioAssay (NCI)",
  "note": "“And” between values parts separate entries of the source, which are not always exact repeats. Equal values may be shown once. The panel holds about 83,000 compounds, 20% with a hit somewhere; the sample as a whole holds those more often.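 Interpretation: 100, growth as untreated; towards 0, rising growth inhibition; 0, no net growth; 0 to -100, cell death. Compounds scoring below 10 were considered active.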 The source made the active and inactive calls.",
  "data": [
    {"tested_on": "MDA-MB-435 melanoma", "test": "NCI-60 one-dose screen, 48 h (100 = growth as untreated, 0 = no growth, -100 = all killed)", "conditions": "10 µM unless noted", "experimental": "Growth inhibition of the MDA-MB-435 human Melanoma tumor cell line is measured as a screen for anti-cancer activity. Cells are grown in 96 well plates and exposed to the test compound for 48 hours. Compounds are tested at a single concentration, which is 10^-5 M for most compounds. The reported endpoint is percent growth (GI% or GIPRCNT), where numbers from 0 - 100% represent growth inhibition, and numbers from -100% - 0 represent cell death. For example, a value of 40 represents 60% growth inhibition. A value of 0 means no net growth occurred over the course of the experiment. A value of -40 indicates 40% of cells at the beginning of the experiment died by the end of the experiment. A value of -100 means all cells are dead at the end of the experiment.\nNCI-60 Human Tumor Cell Lines Screen was performed using the standard one-dose NCI protocol, which is described in more detail at https://dtp.cancer.gov/discovery_development/nci-60/default.htm.\nCompounds with GIPRCNT values below 10 were considered active. Activity score was based on GIPRCNT using the following formula: […]\nScore is 0 for GIPRCNT values of 100 or above, 50 for GIPRCNT values of 0, and 100 for GIPRCNT values of -100.", "values": [
      {"compound": "C#COc1cccc(Nc2ncnc3cc(NC(=O)CF)ccc23)c1", "growth": "-34.2% [6.25 µM] (active)"},
      {"compound": "C=CC[PH+](c1ccccc1)c1ccccc1.C=CC[PH+](c1ccccc1)c1ccccc1.[Pt+2].[S-]c1nc2ccccc2[nH]1.[S-]c1nc2ccccc2[nH]1", "growth": "-50.5% (active)"},
      {"compound": "COc1ccc2c(c1)c(-c1nc(-c3cn(C)c4ncccc34)cs1)cn2CCCCN1CCOCC1", "growth": "-83.4% (active)"},
      {"compound": "O=[N+]([O-])c1ccc(CI)cc1", "growth": "90.4% (inactive)"},
      {"compound": "Cc1nc2ccccc2c(=O)n1-c1ccccc1F", "growth": "102% (inactive)"},
      {"compound": "CC[C@H](C)[C@H](NC(=O)[C@H]1CCCCN1C)C(=O)N(C)[C@H](CCc1nc(C(=O)N[C@@H](Cc2ccccc2)C[C@H](C)C(=O)O)cs1)C(C)C", "growth": "-38.1% (active)"},
      {"compound": "CCCCCCCCCCCCCCCCCCn1cc[n+](C)c1", "growth": "-56.4% (active) and -70.8% (active)"},
      {"compound": "CNC(=O)Oc1ccc(Cl)cc1SSc1cc(Cl)ccc1OC(=O)NC", "growth": "75.5% (inactive)"},
      {"compound": "Cc1ccc(C(=O)O[C@H](C(=O)O)[C@H](OC(=O)c2ccc(C)cc2)C(=O)O)cc1", "growth": "104% (inactive)"},
      {"compound": "CC(=O)C(N)Cc1ccccc1", "note": "(stereo not given)", "growth": "102% (inactive)"},
      {"compound": "N#CCc1ccc(CC#N)cc1", "growth": "102% (inactive)"},
      {"compound": "COc1ccc(CN)cc1OC", "growth": "109% (inactive)"},
      {"compound": "CNC(=O)CCl", "growth": "101% (inactive)"},
      {"compound": "O=P1(N(CCCl)CCCl)NCCCO1", "note": "(stereo not given)", "growth": "107% (inactive)"},
      {"compound": "COC(=O)C1=CO[C@@H](C)[C@@H]2CN3CCc4c([nH]c5cc(OC)ccc45)[C@@H]3C[C@H]12", "growth": "107% (inactive)"},
      {"compound": "CN(C)c1ccc([N+](=O)[O-])c([N+](=O)[O-])c1", "growth": "99% (inactive) and 97.1% (inactive)"},
      {"compound": "CC[C@H](C)[C@H]1O[C@]2(C=C[C@@H]1C)C[C@@H]1C[C@@H](C/C=C(\\C)[C@@H](O[C@H]3C[C@H](OC)[C@@H](O[C@H]4C[C@H](OC)[C@@H](NC)[C@H](C)O4)[C@H](C)O3)[C@@H](C)/C=C/C=C3\\CO[C@@H]4[C@H](O)C(C)=C[C@@H](C(=O)O1)[C@]34O)O2", "growth": "-83.4% (active)"},
      {"compound": "COc1ccc(N(CC(=O)NCCC[Te]c2ccccc2)C(=O)c2ccccc2)cc1", "growth": "101% (inactive)"},
      {"compound": "CC/C(=C(\\c1ccc(OCCN2CCOCC2)cc1)c1ccc(OC(=O)Cc2ccccc2)cc1)c1ccc(Cl)cc1", "growth": "107% (inactive)"},
      {"compound": "Oc1ccccc1C=NCCN=Cc1ccccc1O.[Fe]", "growth": "31.1% (inactive)"},
      {"compound": "Clc1ccc(COC(Cn2ccnc2)c2ccc(Cl)cc2Cl)c(Cl)c1", "note": "(stereo not given)", "growth": "8.47% (active) and 20.5% (inactive)"},
      {"compound": "O=C(NCCCN1CC1)Nc1cccc2ccccc12", "growth": "108% (inactive) and 88% (inactive)"},
      {"compound": "CNC(=O)O/N=C(\\SC)C(=O)N(C)C", "growth": "116% (inactive)"},
      {"compound": "C/C(=C\\c1ccn(-c2ccc(N)cc2F)n1)[C@@H]1C[C@@H]2O[C@]2(C)CCC[C@H](C)[C@H](O)[C@@H](C)C(=O)C(C)(C)[C@@H](O)CC(=O)O1", "growth": "-30% (active)"},
      {"compound": "C[C@]12CCc3sc(Nc4ccc(F)cc4F)nc3C1=CC[C@@H]1[C@@H]2CC[C@]2(C)C(=O)CC[C@@H]12", "growth": "51.5% (inactive)"},
      {"compound": "CC1(C)N(Nc2ccccc2)C(=O)C2CCCN21", "note": "(stereo not given)", "growth": "12.5% (inactive)"},
      {"compound": "CCOC(=O)c1cncn1C(C)c1ccccc1", "note": "(stereo not given)", "growth": "108% (inactive)"},
      {"compound": "O=C/C=C/c1ccco1", "growth": "106% (inactive)"},
      {"compound": "CC1=C([Te]c2ccccc2)C(=O)c2ccccc2C1=O", "growth": "-3.36% (active)"},
      {"compound": "CC[CH2][Sn]([Cl])([Cl])[CH2]CC.Oc1ccccc1C=NCCN=Cc1ccccc1O", "growth": "71.8% (inactive) and 50.1% (inactive)"},
      {"compound": "CC[C@H](C)[C@H](NC(=O)[C@H]1CCCCN1C)C(=O)N(C)[C@H](C[C@@H](OC(C)=O)c1nc(C(=O)NC23C4C5C2C2C3C4C52C(=O)OC)cs1)C(C)C", "note": "(stereo not given in full)", "growth": "-0.902% (active)"},
      {"compound": "COc1ccc(C(C#N)C(C)=O)cc1", "note": "(stereo not given)", "growth": "123% (inactive)"},
      {"compound": "C[N+]12CCC34C5=CC(=O)C(=O)C=C5[N+]5(C)C(=O)CC6OCC=C(C1)C(CC32)C6C45", "note": "(stereo not given)", "growth": "103% (inactive)"},
      {"compound": "COc1ccn(C)c(=O)c1C#N", "growth": "107% (inactive)"},
      {"compound": "OCCNC1CCCCC1", "growth": "106% (inactive)"},
      {"compound": "C[N+]1(C)CCCC1c1cccnc1", "note": "(stereo not given)", "growth": "108% (inactive)"},
      {"compound": "CCCn1cc2c3c(cccc31)[C@H]1C[C@@H](C)CN(C)[C@@H]1C2", "growth": "112% (inactive)"},
      {"compound": "CC[C@@H](C)C(=O)O[C@H]1[C@H](O)[C@H]2[C@@H](CN3C[C@@H](C)CC[C@H]3[C@@]2(C)O)[C@@H]2C[C@]34O[C@]5(O)[C@@H](OC(=O)[C@@](C)(O)CC)CC[C@@]3(C)[C@@H]5[C@@H](OC(C)=O)[C@@H](OC(C)=O)[C@H]4[C@@]21O", "growth": "115% (inactive)"},
      {"compound": "O=C(O)c1ccc(=O)[nH]c1", "growth": "106% (inactive) and 103% (inactive)"},
      {"compound": "C[C@]12CCC3[C@@H](C[C@@H]4SC(Nc5ccccc5)=N[C@@]45CC(=O)CC[C@]35C)[C@@H]1CCC2=O", "note": "(stereo not given in full)", "growth": "1.11% (active)"}
    ]}
  ]
}
